SENP8 block-1 – blocks the human protease SENP8; Q96LD8; 330,000 tested, 1.2% active; AID 2540; inhibition, % at 10 µM; purified SENP8, Z-RLRGG-aminoluciferin cleavage, luminescence; in the data active = inhibition above about 50%
Target sequence (Q96LD8 whole entry, looked up): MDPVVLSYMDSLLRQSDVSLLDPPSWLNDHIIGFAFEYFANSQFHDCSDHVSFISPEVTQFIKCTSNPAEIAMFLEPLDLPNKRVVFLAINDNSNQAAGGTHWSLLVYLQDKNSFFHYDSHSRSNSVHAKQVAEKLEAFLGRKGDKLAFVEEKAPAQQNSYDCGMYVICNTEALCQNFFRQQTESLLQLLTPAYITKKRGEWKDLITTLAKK
C8 TRAIL sens – caspase-8 TRAIL sensitization. NB7+C8 cells + TRAIL, ATPlite viability luminescence. 360,000 tested, 1% active. inhibition (viability loss, TRAIL sensitization), % at 10 µM. AID 624354;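 active = compounds causing at least 50% loss of cell viability in the single-dose screen, relative to plate controls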
SENP8 block-2 – SENP8 (human) protease inhibition; inhibition, % at 20 µM; AID 602440; Q96LD8; 360,000 tested, 0.64% active; recombinant SENP8, Nedd8 substrate fluorescence; in the data active = inhibition mostly above about 40%, no sharp cut-off; inactive = mostly below about 27%
PPC-1+TRAIL kill – PPC-1 cancer cell killing with TRAIL present | cell killing (% activity), % at 4 µM or 5 µM | PPC-1 cells + TRAIL, ATPLite viability luminescence | AID 1443 | 220,000 tested, 0.41% active;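 active = cell killing above 50% in the first pass at 4 µM, then a duplicate retest at 5 µM averaging 50% or more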;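 note: plate controls were cells with TRAIL plus DMSO for no effect and medium-only wells lacking cells for full effect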
SENP6 block – blocks the human protease SENP6; inhibition, % at 10 µM; Recombinant SENP6 catalytic domain, aminoluciferin luminescence; 330,000 tested, 1.8% active;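 active = inhibition above about 50% at the single tested dose, limit read from the data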;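 note: plate controls were DMSO wells with enzyme for no effect and DMSO wells lacking enzyme for full effect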
Target sequence (Q9GZR1 628-1112 limits assumed): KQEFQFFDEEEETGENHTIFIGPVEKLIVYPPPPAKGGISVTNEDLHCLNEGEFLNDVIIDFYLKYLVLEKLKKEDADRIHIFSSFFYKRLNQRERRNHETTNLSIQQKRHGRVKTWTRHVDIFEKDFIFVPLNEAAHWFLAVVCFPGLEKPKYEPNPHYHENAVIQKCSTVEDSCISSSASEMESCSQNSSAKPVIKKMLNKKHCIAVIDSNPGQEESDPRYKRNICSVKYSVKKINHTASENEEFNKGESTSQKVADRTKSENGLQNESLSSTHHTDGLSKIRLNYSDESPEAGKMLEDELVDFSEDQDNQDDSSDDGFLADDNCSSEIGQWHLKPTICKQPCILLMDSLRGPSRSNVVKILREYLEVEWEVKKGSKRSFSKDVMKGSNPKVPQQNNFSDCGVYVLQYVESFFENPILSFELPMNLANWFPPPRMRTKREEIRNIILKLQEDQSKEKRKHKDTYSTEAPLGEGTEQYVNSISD
SENP7 inh – SENP7 protease inhibition; Q9BQF6; recombinant SENP7, Z-RLRGG-aminoluciferin luminescence, 40 min; inhibition, % at 5 µM; 330,000 tested, 1.5% active; AID 434973;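 active = inhibition above about 50% at the single test dose, limit read from the data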;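 note: plate controls were DMSO with enzyme for no effect and no enzyme buffer wells for full effect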
SENP8 confirm – confirmation of human SENP8 protease inhibitors. shares compounds with SENP7 inh. Recombinant SENP8, Z-RLRGG-aminoluciferin luminescence, 60 min. inhibition, % at 12.5 µM. 6,200 tested, 40% active;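 active = mean inhibition across replicates above about 50%, limit read from the data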
SENP6 confirm – human SENP6 inhibition, confirmed; shares compounds with SENP7 inh; recombinant SENP6, Z-RLRGG-aminoluciferin luminescence; inhibition, % at 12.5 µM; 6,200 tested, 58% active
SENP7 confirm – human SENP7 inhibition, confirmed; recombinant SENP7, Z-RLRGG-aminoluciferin luminescence, 40 min; inhibition, % at 12.5 µM; 6,200 tested, 69% active; shares compounds with SENP7 inh
Casp3 select – caspase-3 inhibition (SENP selectivity assay); shares compounds with SENP7 inh; purified caspase-3, Z-DEVD-aminoluciferin luminescence, 60 min; inhibition, % at 12.5 µM; 6,200 tested, 60% active;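 active = mean inhibition above about 50%, limit read from the data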;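 note: plate controls were enzyme with DMSO for no effect and wells without caspase-3 for full effect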
SENP luc ctr – luminescence interference (SENP counter-screen); shares compounds with SENP7 inh; Pre-incubated SENP8/Z-RLRGG-aminoluciferin, luciferase luminescence interference; inhibition, % at 12.5 µM; 6,200 tested, 39% active;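 active = mean inhibition above about 50% when retested at one dose, limit read from the data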;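 note: plate controls were DMSO wells with completed reaction for no effect and substrate without enzyme for full effect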
* marks the source's active call; other numbers are inactive results; · = no result shown. Shown are actives, neighbours in structure and some others; about 3% of the full set was active somewhere.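 Rule for the calls, unless noted: active = mean inhibition above about 50% in the one-dose retest (limit read from the data); inactive = the rest.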

SMILES | SENP8 block-1 | C8 TRAIL sens | SENP8 block-2 | PPC-1+TRAIL kill | SENP6 block | SENP7 inh | SENP8 confirm | SENP6 confirm | SENP7 confirm | Casp3 select | SENP luc ctr
Cc1ccc(N=Cc2c(C)[nH]n(-c3nc4ccccc4[nH]3)c2=O)cc1 | 86* | 89* | 14 | 79* | 94* | 95* | 88* | 55* | 94* | 95* | 90*
CCCNC(=O)C1CC(=O)N(c2ccc(OCc3ccc(F)cc3)cc2)C1 (stereo not drawn) | 87* | 29 | 6 | · | 87* | 88* | 44 | 56* | 71* | 94* | 15
Cc1ccc(C(=O)N=c2sccn2C)cc1S(=O)(=O)N1CCOCC1 | -6 | 0 | -182 | · | 2 | 9 | · | · | · | · | ·
CCOC(=O)Cn1c(O)c(N=NC(=O)OC)c2ccccc21 | 4 | -1 | 28 | -5 | -9 | 5 | · | · | · | · | ·
CCCCC(=O)OCc1nc2ccccc2s1 | -12 | -6 | -8 | 16 | 11 | 1 | · | · | · | · | ·
OC[C@@H]1CN(Cc2ccc3c(c2)OCO3)C[C@H](n2cnc3c(NC4CCCC4)ncnc32)O1 | · | 8 | 9 | · | · | · | · | · | · | · | ·
CCOc1ccc(NC(=S)Nc2cccc3cnccc23)cc1 | -3 | -4 | -42 | 34 | 87* | 63* | 13 | 33 | 22 | 12 | 16
O=C(O)c1cc(N=Cc2c(O)c3ccccc3oc2=O)ccc1O | 74* | 4 | -282 | · | 94* | 91* | 93* | 86* | 101* | 38 | 95*
CN=C1S/C(=C\c2ccc(O)c(Br)c2)C(=O)N1C | 97* | 6 | -10 | · | 97* | 100* | 99* | 100* | 102* | 98* | 80*
CCOC(=O)c1c(NC(=O)c2c(C(=O)O)cccc2[N+](=O)[O-])sc2c1CCCC2 | 5 | 11 | 23 | · | -6 | -7 | · | · | · | · | ·
CCCc1noc(-c2ccc(-c3ccccc3)cc2)n1 | 50* | 6 | 16 | 5 | 41 | 68* | 26 | 40 | 55* | 50* | 30
CC1(C(=O)NCCC#N)CCN1C(=O)CC(c1ccccc1)c1ccccc1 (stereo not drawn) | · | -3 | 12 | · | · | · | · | · | · | · | ·
CC(C)(C)c1ccc(C(=O)C2CCCN(C(=O)c3ccccn3)C2)cc1 (stereo not drawn) | 2 | -27 | 5 | · | 5 | 102* | -9 | -7 | -10 | 0 | 4
CCCCC1CC2=C(C(=O)OC(C)(C)O2)C(c2ccc(Cl)cc2)O1 (stereo not drawn) | · | -7 | 14 | · | · | · | · | · | · | · | ·
OCC1OC(Oc2c[nH]c3ccccc23)C(O)C(O)C1O (stereo not drawn) | -3 | -5 | -220 | · | -1 | 13 | · | · | · | · | ·
Cc1ccc(C(=O)Nc2ccc3c(c2)CCC3)o1 | 68* | 33 | 9 | 47 | 82* | 80* | 72* | 68* | 92* | 82* | 78*
COc1ccccc1N1C(=O)N(C(C)=O)C2C1Nc1ccccc1N2C (stereo not drawn) | 46 | 7 | -23 | -6 | 70* | -5 | 1 | 2 | 1 | 3 | -4
CC1=C(C(=O)N(C(C)C)C(C)C)CC(CC(=O)NCCN2CCOCC2)C(=O)N1CCCN1CCCC1=O (stereo not drawn) | · | -2 | 11 | · | · | · | · | · | · | · | ·
O=C(Nc1ccc(C(=O)N2CCCC2)cc1)c1ccc2c(c1)OCO2 | 80* | -7 | 2 | -12 | 87* | 91* | 83* | 86* | 99* | 96* | 89*
COc1ccc(Cn2c(C3CC3)nc3ccc(NC(=O)C4CC4)cc3c2=O)cc1 | 38 | 26 | -93 | 9 | 8 | 67* | 9 | 3 | 92* | 58* | -4
Cn1c(COc2ccccc2Br)nc2ccccc21 | 60* | 8 | 14 | · | 69* | 49 | 52* | 71* | 91* | 63* | 31
N#Cc1c(C(F)(F)F)cc(-c2cccc(Cl)c2)[nH]c1=O | 78* | 0 | -268 | 1 | 74* | 4 | 91* | 91* | 96* | 74* | 89*
O=C(c1ccc(F)cc1)c1cc2ccc(O)cc2oc1=O | 97* | 10 | -154 | · | 97* | 99* | 99* | 100* | 103* | 98* | 98*
COc1ccc(Cl)cc1Nc1nc(-c2sc(NC(=O)c3ccccc3)nc2C)cs1 | 44 | · | · | 4 | 44 | 45 | · | · | · | · | ·
c1ccc(-c2ccc(-n3ccnc3)cc2)cc1 | 36 | 18 | -7 | 0 | 53* | 6 | 40 | 33 | 72* | 56* | 63*
SMILES | SENP8 block-1 | C8 TRAIL sens | SENP8 block-2 | PPC-1+TRAIL kill | SENP6 block | SENP7 inh | SENP8 confirm | SENP6 confirm | SENP7 confirm | Casp3 select | SENP luc ctr
Cc1cc(N/C=C/C(=O)c2cccs2)ccc1F | 82* | 45 | -162 | 9 | 85* | 46 | 88* | 90* | 101* | 87* | 42
COc1cc(/C=N/O)ccc1OCc1ccccc1Cl | 41 | 19 | 8 | 20 | 67* | 50* | 43 | 55* | 79* | 33 | 59*
COC(=O)c1sccc1NC(=S)N1CCC(C(N)=O)CC1 | -2 | 2 | 17 | 15 | -13 | 4 | · | · | · | · | ·
Cn1ncc(Cl)c(Oc2ccc(Cl)cc2)c1=O | 6 | 6 | 12 | 8 | 6 | 0 | · | · | · | · | ·
Cc1cccc(NC(=O)CSc2nc(=O)n(CCCN3CCOCC3)c3c2CCCC3)c1 | -1 | 5 | 7 | · | -11 | 3 | · | · | · | · | ·
Cn1c(=O)c2sc3c(c2n(CC(=O)Nc2ccccc2)c1=O)COC(C)(C)C3 | -4 | -9 | 10 | · | -4 | 4 | · | · | · | · | ·
CC1=C(C(=O)N2CCOCC2)CC(CC(=O)NCCCN(C)C)C(=O)N1CCCN1CCCC1=O (stereo not drawn) | · | 2 | 9 | · | · | · | · | · | · | · | ·
Cc1ccccc1Cn1nnc(-c2ccc(C(=O)O)cc2)n1 | -9 | 1 | 0 | 17 | -9 | 0 | · | · | · | · | ·
CSc1ccccc1C(=O)NCc1ccc(S(N)(=O)=O)cc1 | 5 | -1 | 21 | 16 | -8 | 5 | · | · | · | · | ·
COc1cc(/C=N/N=C/c2cc(OC)c(O)c(OC)c2)cc(OC)c1O | -2 | 0 | 5 | 11 | -2 | -4 | · | · | · | · | ·
O=C(c1cc(-c2cccc(Cl)c2)on1)N1CCCC1 | -8 | 18 | 6 | · | -12 | 2 | · | · | · | · | ·
COc1ccccc1N1CCN(C(=O)C(=O)c2c[nH]c3ccccc23)CC1 | -1 | -3 | 12 | · | 4 | 4 | · | · | · | · | ·
O=C(CSC(=S)N1CCCC1)c1ccccc1 | 28 | 16 | -9 | · | 64* | 54* | 52* | 52* | 78* | 70* | 56*

Screening data from PubChem BioAssay.
